Screens (PubChem BioAssay)
The list is not random: actives were taken first. Their share in the collection is about 2.9%.
EPAC2 antag = validation of human EPAC2 antagonists | Q8WZA2 | EPAC2 Rap1B BODIPY-GDP exchange, fluorescence | Potency, µM (titrated, usually from 112 µM), for the others: at the top dose activity, negative = inhibition, most hits filed as inhibitors | 16,000 tested, 1.7% active | AID 1645886;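 further: 100% = activation by cAMP agonist control; nearly all actives have a fitted effect of over 40% in size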
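Fluorescent exchange read-out: 100 nM EPAC2 with 250 nM RAP1B–BODIPY-GDP and 50 uM GDP; BODIPY-GDP release lowers fluorescence. Read at 480/540 nm every 5 min for 30 min at room temperature; normalized to 6.5 mM cAMP.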
EPAC1 agonist = validation of human EPAC1 agonists. O95398. EPAC1 Rap1b BODIPY-GDP exchange, fluorescence. Potency, µM, without a hit: max response, positive = active, usual class: activators. 16,000 tested, 1% active. AID 1645883; further: nearly all actives have a fitted effect of over 70% in size
Target sequence (O95398 whole entry, looked up): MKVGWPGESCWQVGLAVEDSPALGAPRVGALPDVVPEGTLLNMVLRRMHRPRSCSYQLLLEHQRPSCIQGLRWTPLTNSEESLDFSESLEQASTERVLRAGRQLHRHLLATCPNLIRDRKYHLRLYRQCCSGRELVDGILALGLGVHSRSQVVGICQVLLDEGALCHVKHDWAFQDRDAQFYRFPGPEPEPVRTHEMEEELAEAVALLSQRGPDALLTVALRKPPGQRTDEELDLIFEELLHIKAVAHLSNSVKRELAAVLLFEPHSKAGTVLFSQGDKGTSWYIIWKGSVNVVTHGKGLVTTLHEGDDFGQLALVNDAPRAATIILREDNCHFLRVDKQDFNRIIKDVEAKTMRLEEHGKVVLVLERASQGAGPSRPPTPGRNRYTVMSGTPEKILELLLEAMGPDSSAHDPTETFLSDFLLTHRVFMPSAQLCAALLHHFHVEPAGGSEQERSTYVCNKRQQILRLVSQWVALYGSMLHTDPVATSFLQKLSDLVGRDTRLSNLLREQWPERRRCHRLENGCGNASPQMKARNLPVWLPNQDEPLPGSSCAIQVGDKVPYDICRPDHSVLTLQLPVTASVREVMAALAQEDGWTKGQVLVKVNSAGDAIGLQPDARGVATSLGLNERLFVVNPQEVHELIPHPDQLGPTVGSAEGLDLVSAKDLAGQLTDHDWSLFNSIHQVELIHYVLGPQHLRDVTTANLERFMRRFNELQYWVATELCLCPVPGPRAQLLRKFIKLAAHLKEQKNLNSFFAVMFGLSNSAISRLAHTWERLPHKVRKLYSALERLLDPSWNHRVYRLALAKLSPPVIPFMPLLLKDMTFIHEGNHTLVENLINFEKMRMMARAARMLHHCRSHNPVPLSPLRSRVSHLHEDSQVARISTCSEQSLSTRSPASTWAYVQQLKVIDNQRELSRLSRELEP
Active calls of the source: *; i = inactive; ? = inconclusive; ! = a repeat was not active; [ ] = another dose, or the depositor's remark. The call rests on the fitted dose curve; in most records, active means well fitted curve in the direction sought with a large enough effect; inconclusive means small, poorly fitted or top-dose-only effect, or another doubt; inactive means no such curve, though single readings can be large; an effect the other way counts as inactive or inconclusive. Unless noted, on the % scale 0 is the no-effect control and ±100 the full control effect; potency means the concentration at half of the fitted maximal effect.

SMILES | EPAC2 antag | EPAC1 agonist
CN(C)c1ccc(-c2nc(N(C)Cc3ccco3)c3ccccc3n2)cc1 | -16% | ?
Cc1cc2nc3c(=O)[nH]c(=O)nc-3n(CC(O)C(O)C(O)CO)c2cc1C (stereo not given) | i | 35µM*
O=C(Nc1ccc(Oc2ccc(Cl)cc2)c(Cl)c1)c1cc(I)cc(I)c1O | -18% | 100µM*
CCC(C)(C)C(=O)O[C@@H]1C[C@@H](C)C=C2C=C[C@H](C)[C@H](CC[C@@H]3C[C@@H](O)CC(=O)O3)[C@H]21 | 50µM* | -43%
Cc1cnc(C)c(-c2ccc(F)c3c2OC(CNC(=O)/C=C/c2cccs2)C3)n1 (stereo not given) | -17% | -23%
CCO[C@@H]1O[C@H](C(COCc2ccccc2)OCc2ccccc2)[C@H](OCc2ccccc2)[C@H]1O (stereo not given in full) | -6%[56.6 µM] | -23%
CCCCCCCCCC[n+]1ccc(/C=C/c2c(C)[nH]c3ccccc23)cc1 | 371% | 25µM*
CCc1ccc2c(c1)N(CC(C)CN(C)C)c1ccccc1S2 (stereo not given) | -19% | -30%
COc1ccc2[nH]c(-c3ccccc3)c(CCNC(C)=O)c2c1 | ? | -3%
CN(Cc1ccco1)c1ncnc2ccc(-c3cccnc3)cc12 | -9% | 11%
COc1cc(O)c2c(=O)cc(C)oc2c1CC=C(C)C | 32µM* | ?
[O-][N+]12CCCc3cccc(c31)CCC2 | -11% | -12%
Cc1noc(C)c1-c1nc(N(C)Cc2ccco2)c2ccccc2n1 | 20µM* | ?
OCC1CCCN(c2nc3cc4c(cc3cc2CNCc2cccc(C(F)(F)F)c2)OCO4)C1 (stereo not given) | 5% | -2%
C=C[C@@](C)(O)CC[C@@H]1[C@@]2(C)CCCC(C)(C)[C@@H]2CC[C@@]1(C)O | ? | -27%
CN(C)c1ccc(/C=C/c2ccnc3c2ccc2c(/C=C/c4ccc(N(C)C)cc4)ccnc23)cc1 | ? | -5%
CCCC(=O)NCCc1c2n(c3ccc(OC)cc13)CCCc1ccccc1-2 | 14µM* | 5%
COc1ccc(C(=O)NCCN2Cc3ccccc3OC(c3ccsc3)C2)c(OC)n1 (stereo not given) | -10% | 15%
CCOC(=O)C1=C(C)NC(C)=C(C(=O)OC)C1c1cccc([N+](=O)[O-])c1 (stereo not given) | 7.9µM*! | 0%
COc1ccc(-c2nc3cc(F)ccc3cc2CN(C(=O)c2cccc(OC)c2)C2CC2)cc1 | 1% | -1%
C[C@@H]1CN(Cc2ccc3c(c2)CN(Cc2coc4ccccc4c2=O)CCO3)C[C@H](C)O1 | -2% | -8%
CC1(C)Oc2ccc3ccc(=O)oc3c2CC1=O | 13% | -33%
CC(=O)N1CCC2(CCCN(c3ccc(-c4ccccc4)cc3)C2)CC1 | ? | 100µM*
Oc1c(Cl)cc(Cl)cc1Sc1cc(Cl)cc(Cl)c1O | 56µM* | -9%
CCOC(=O)CCC(=O)O[C@H]1[C@H](O[C@@H]2[C@@H](C)[C@H](O[C@H]3C[C@@](C)(OC)[C@@H](O)[C@H](C)O3)[C@@H](C)C(=O)O[C@H](CC)[C@@](C)(O)[C@H](O)[C@@H](C)C(=O)[C@H](C)C[C@@]2(C)O)O[C@H](C)C[C@@H]1N(C)C | -14% | -3%
SMILES | EPAC2 antag | EPAC1 agonist
COc1cc2nc(CCc3nc4cc(OC)c(OC)cc4[nH]3)[nH]c2cc1OC | 3% | ?
COc1cc2c(cc1OC)-c1cc(=Nc3c(C)cc(C)cc3C)n(C)c(=O)n1CC2 | 14µM*! | ?
CCCCC[C@H](O)/C=C/[C@H]1[C@H](O)CC(=O)[C@@H]1C/C=C\CCCC(=O)O | -11% | -13%
Cc1ccc(C(C)CCN2CCOc3ccc(CN4CCOCC4)cc3C2)o1 (stereo not given) | -30% | 8%
COc1cccc(OC)c1OCCNC[C@@H]1COc2ccccc2O1 | -28% | -16%
O=C(C[n+]1cccc2cccc(O)c21)c1ccc(Cl)cc1 | -15% | -28%
CC(NC(=O)C1CCOCC1)c1nnc2n1CCN(Cc1cc3c(cc1Cl)OCO3)CC2 (stereo not given) | ? | -10%
COc1ccc(C(=O)N2CCC3(CCCN(c4ccncc4)C3)CC2)cc1 | -25% | 6%
O=C(OCCOCCO)c1ccccc1Nc1cccc(C(F)(F)F)c1 | -20%[56.6 µM] | -8%
CC1CN(Cc2cccn2-c2cccnc2)Cc2cc(Cl)ccc2O1 (stereo not given) | -28% | 11%
CN(C)c1ccc(/C=C/c2ccnc3ccccc23)cc1Cl | ? | 13%
CC(C)=CCc1c(O)cc2occ(-c3ccc4c(c3)OCO4)c(=O)c2c1O | -25% | ?
COc1cc(C)c(C(=O)Oc2cc(C)c(C(=O)O)c(O)c2C)c(OC)c1C | 50µM* | -128%
